Records with an inconclusive call do not appear. Active and inactive are the calls of the source. Rule as the data show it, unless noted: active = response above about 15%; inactive = the rest.
What was measured:
[1] = yeast TOR pathway RPL19A-GFP modulators, primary screen, cell-based, S. cerevisiae, multiplex flow cytometry (AID 1862; in the data active = percent of DMSO control GFP below about 86%;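 also: lower values mimic rapamycin by blocking the RPL19A rise seen in DMSO cells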); conditions: S. cerevisiae RPL19A-GFP strain, flow cytometry fluorescence, 3 h; at 10 µM; stronger effect = lower value
[2] = modulators of MEP2-GFP levels in yeast, primary screen, S. cerevisiae, multiplex flow cytometry (AID 1867;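 active = GFP response, as percent of the DMSO control, above the screen-wide mean plus 3 SD, about 139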;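 also: median GFP channel fluorescence of barcode-gated MEP2-GFP cells measured by flow cytometry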); conditions: S. cerevisiae MEP2-GFP strain, 3 h, at 10 µM, stronger effect = higher value, 100% means same as DMSO wells
[3] = modulators of CIT2-GFP expression in yeast, primary screen, S. cerevisiae, GFP fusion, multiplex flow cytometry (AID 1870;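 active = percent response above a set limit, the screen-wide mean plus 3 SD, cut at about 130% in these data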;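 also: barcoded CIT2-GFP strain pooled with four other GFP strains with rapamycin as positive control; median GFP fluorescence per well over plate mean of DMSO wells so 100% = DMSO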); conditions: 3 h, at 10 µM, stronger effect = higher value
[4] = modulators of LAP4-GFP expression in yeast, primary screen, S. cerevisiae, multiplex flow cytometry (AID 1873;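 active = GFP signal, as percent of the solvent control, above the screen mean plus 3 SD, about 149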); conditions: 3 h, at 10 µM, stronger effect = higher value
[5] = modulators of AGP1-GFP expression in yeast TOR pathway, primary screen, cell-based, multiplex flow cytometry, S. cerevisiae (AID 1887;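 active = GFP signal above the screen-wide mean plus 3 SD, that is over about 124.5% of the solvent control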;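 also: AGP1-GFP fusion strain of S. cerevisiae within a five-strain barcoded multiplex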); conditions: 3 h, at 10 µM, stronger effect = higher value
[6] = inhibitors of CD8+ T cell-vesicle binding, pilot screen, LFA-1/ICAM-1 modulator project, MLPCN validation set, flow cytometry (AID 2523;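 active = response below a set limit, under 55% cells CD8-positive and vesicle-bound, and CD8 cells' 90th-percentile brightness under 279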;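 as to vesicle binding response: mean PE anti-B7-1 fluorescence of CD8+ cells relative to row control; 100% = QL9-loaded vesicles with DMSO vehicle in the same plate row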); conditions: 2C mouse CD8+ T cells, at 7 µM, stronger effect = lower value; double positive events: measured here: CD8+/vesicle+ event percentage
[7] = biological target: Integrin beta-1 (Homo sapiens) + Integrin alpha-4 (Homo sapiens) (UniProt P13612+P05556); assay: inhibition of HUTS-21 binding to VLA-4, pilot screen, VLA-4 allosteric modulator project, U937 cells, HUTS-21 mAb, flow cytometry, validation set (AID 2674;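 active = inhibition above 50%, about 3 SD of the validation set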;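 also: antibody binding induced by the VLA-4 ligand LDV present at three times its Kd; 0% = LDV ligand with antibody and no compound and 100% = antibody without LDV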); conditions: HUTS-21 LIBS mAb binding, at 6.7 µM, stronger effect = higher value, binding induced by LDV ligand
[8] = superoxide lowering in aged yeast cells, pilot screen, validation compound set (AID 2706;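 active = superoxide response below 65% of plate, a cut near 3 SD across the whole screen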;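 also: yeast exposed to compound for one week at 30 degrees C before staining; 100% = mean of all compound wells on the same plate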); conditions: S. cerevisiae aging, superoxide DHE fluorescence; at 10 µM; stronger effect = lower value
[9] = biological target: Beta-adrenergic receptor kinase 1 (Homo sapiens) (UniProt P25098); assay: GRK2 binders displacing RNA aptamer, biochemical, validation, human GRK2, bead flow cytometry (AID 488806;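 active = aptamer binding inhibition above 30%, about 3 SD of noise from non-fluorescent compounds; inactive = inhibition at or below 30%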); conditions: bead-bound GRK2, FAM-aptamer displacement, at 10 µM, stronger effect = higher value
[10] = biological target: Beta-2 adrenergic receptor (Homo sapiens) (UniProt P07550); assay: beta2AR agonists driving receptor internalization, pilot screen, cell-based, FAP fluorogen, flow cytometry, validation set (AID 504459;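 active = percent response above 42, roughly 3 SD of non-fluorescent test compounds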;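 also: agonist-driven loss of surface beta2AR via internalization measured by FAP dye flow cytometry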); conditions: Am2.2-beta2AR cells, FAP surface receptor flow cytometry; at 10 µM; stronger effect = higher value
[11] = biological target: AP-2 complex subunit beta (Homo sapiens) (UniProt P63010); assay: inhibitors of arrestin peptide binding to AP2, pilot screen, biochemical, validation set, GST-AP2 beads, flow cytometry (AID 504541;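 active = inhibition above 54%, about 3 SD of non-fluorescent compounds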;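 also: AP2 carries R879A mutation and is captured from E. coli lysate; bead-bound FITC arrestin peptide fluorescence measuring arrestin peptide binding to AP2; 0% = DMSO wells and 100% = excess unlabeled arrestin peptide control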); conditions: FITC arrestin peptide, at 10 µM, stronger effect = higher value, AP2 beta2 appendage fragment, R879A mutant
[12] = yeast V-ATPase proton transport modulators, S. cerevisiae, pHLuorin, HTS validation (AID 504600);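 also: plate controls were DMSO for no effect and reference compound for full effect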; conditions: S. cerevisiae pHLuorin cytosolic pH, at 10 µM, stronger effect = higher value
[13] = test system: anti-desmoglein-3 scFv antibody binding to human DSG3; assay: inhibitors of anti-DSG3 scFv binding to DSG3, pilot screen, biochemical, validation compound set, bead-based, flow cytometry (AID 588368;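 active = binding below the plate cutoff, the plate median minus 3 SD, with a reading above zero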;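 also: signal is the median channel fluorescence of bead-bound GFP antibody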); conditions: Protein G beads, DSG3-Fc, scFv-GFP binding, at 10 µM, stronger effect = lower value
[14] = inhibitors of fungal efflux pumps CDR1, CDR2, MDR1, pilot screen, validation compound set, multiplex, phenotypic (AID 588506;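 active = efflux inhibition above 0.42, the validation set average plus 4 SD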;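 also: Nile Red retained in cells so higher fluorescence means more efflux inhibition; 0 = negative control wells and 1 = enniatin B 25 µM full block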); conditions: S. cerevisiae pump-expressing triplex, Nile Red efflux flow cytometry; at 10 µM; stronger effect = higher value; the pumps come from Candida albicans
[15] = promoters of myeloid differentiation in arrested cells, primary screen, cell-based, GFP/MAC1 double positive, flow cytometry, validation set (AID 588685;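 active = differentiation response of at least 50%, scaled between solvent and reference control, from cells with both markers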;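 also: compound exposure lasts four days before antibody staining and flow analysis; 0% = DMSO wells and 100% = 5 µM fulvestrant positive control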); conditions: ER-HoxA9 marrow cells, stronger effect = higher value, normalized: vehicle 0, fulvestrant 100
[16] = RPL19A-GFP modulators, yeast TOR pathway, confirmation, cell-based, S. cerevisiae, flow cytometry, cherry picks, mother/daughter gates (AID 2270;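 active = GFP response below 50% of the DMSO control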); conditions: S. cerevisiae RPL19A-GFP strain, 3 h, at 10 µM, stronger effect = lower value, 100 = same GFP as DMSO wells
[17] = LAP4-GFP expression modulators in yeast, confirmation, cell-based, cherry picks, flow cytometry, mother/daughter gates (AID 2271;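 active = GFP response above 150% of the DMSO control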;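 also: ratio of sample to DMSO plate mean so 100% equals DMSO level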); conditions: S. cerevisiae LAP4-GFP strain, 3 h, at 10 µM, stronger effect = higher value, 100 means same as DMSO control
[18] = modulators of MEP2-GFP levels in yeast, confirmation, S. cerevisiae, flow cytometry GFP, cherry picks (AID 2272;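 active = GFP response above 150% of the DMSO control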;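 also: ratio of well signal to plate DMSO mean so 100% equals DMSO level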); conditions: S. cerevisiae MEP2-GFP strain, 3 h, at 10 µM, stronger effect = higher value
[19] = AGP1-GFP expression modulators, hit retest, confirmation, cell-based, flow cytometry, S. cerevisiae, cherry picks (AID 2273;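 active = GFP response above 150% of the DMSO level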;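 also: median GFP channel fluorescence over the whole cell population gate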); conditions: S. cerevisiae AGP1-GFP strain, 3 h, at 10 µM
[20] = modulators of CIT2-GFP expression in yeast, confirmation, S. cerevisiae, GFP fusion, cherry picks, mother/daughter gates (AID 2274;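 active = GFP response above 150% of the DMSO level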); conditions: S. cerevisiae CIT2-GFP strain, flow cytometry, 3 h, at 10 µM, stronger effect = higher value
[21] = biological target: ATP-binding cassette sub-family B member 6 (Homo sapiens) (UniProt Q9NP58); assay: ABCB6 transporter inhibitors, pilot screen, K562-ABCB6 cells, flow cytometry, validation set (AID 588550;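 active = inhibition above the screen-wide mean plus 3 SD, about 51%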;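 also: 0% = DMSO wells and 100% = benzethonium chloride 70 µM positive control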); conditions: K562-ABCB6 porphyrin accumulation, 1 h, at 10 µM, stronger effect = higher value
[22] = measured here: daughter cell gate
[23] = measured here: mother cell gate

Beta-2 adrenergic receptor (Homo sapiens), sequence (P07550 whole entry, looked up): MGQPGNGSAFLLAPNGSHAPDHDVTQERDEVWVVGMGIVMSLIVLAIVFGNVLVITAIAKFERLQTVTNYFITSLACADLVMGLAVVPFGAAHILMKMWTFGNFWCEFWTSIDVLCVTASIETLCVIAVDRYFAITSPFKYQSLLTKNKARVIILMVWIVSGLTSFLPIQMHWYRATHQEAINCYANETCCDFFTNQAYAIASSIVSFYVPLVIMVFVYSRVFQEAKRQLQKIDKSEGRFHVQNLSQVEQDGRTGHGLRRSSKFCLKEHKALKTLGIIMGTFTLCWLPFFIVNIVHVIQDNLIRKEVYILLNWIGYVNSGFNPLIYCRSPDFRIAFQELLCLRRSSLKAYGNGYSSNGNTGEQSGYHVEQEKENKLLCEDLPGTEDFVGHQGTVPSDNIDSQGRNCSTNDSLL
AP-2 complex subunit beta (Homo sapiens), sequence (P63010 whole entry, looked up, the tested form may be a part, one chain of several): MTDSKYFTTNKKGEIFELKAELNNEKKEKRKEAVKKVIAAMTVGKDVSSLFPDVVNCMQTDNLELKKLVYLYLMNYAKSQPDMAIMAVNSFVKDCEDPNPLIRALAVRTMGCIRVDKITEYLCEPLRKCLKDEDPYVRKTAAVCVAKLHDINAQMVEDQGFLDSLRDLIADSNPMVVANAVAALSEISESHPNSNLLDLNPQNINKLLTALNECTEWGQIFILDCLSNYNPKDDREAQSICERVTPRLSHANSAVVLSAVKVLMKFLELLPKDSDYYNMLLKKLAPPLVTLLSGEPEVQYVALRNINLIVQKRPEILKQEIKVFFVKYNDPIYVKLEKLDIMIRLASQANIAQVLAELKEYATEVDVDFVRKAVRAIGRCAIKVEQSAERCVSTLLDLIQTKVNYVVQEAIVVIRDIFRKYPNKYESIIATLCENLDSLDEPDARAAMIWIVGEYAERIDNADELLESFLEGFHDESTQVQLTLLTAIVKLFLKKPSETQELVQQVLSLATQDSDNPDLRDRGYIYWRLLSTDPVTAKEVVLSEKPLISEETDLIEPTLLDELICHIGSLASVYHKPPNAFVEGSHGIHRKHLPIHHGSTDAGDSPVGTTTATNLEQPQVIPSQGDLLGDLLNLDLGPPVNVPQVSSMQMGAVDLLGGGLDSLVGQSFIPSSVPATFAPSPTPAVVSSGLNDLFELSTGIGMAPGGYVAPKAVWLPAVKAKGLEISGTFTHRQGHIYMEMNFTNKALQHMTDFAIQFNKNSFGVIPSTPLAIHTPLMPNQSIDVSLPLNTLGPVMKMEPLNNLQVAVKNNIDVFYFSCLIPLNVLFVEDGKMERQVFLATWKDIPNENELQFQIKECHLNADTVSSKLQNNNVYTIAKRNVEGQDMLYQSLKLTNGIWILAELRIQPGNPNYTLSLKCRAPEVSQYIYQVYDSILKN
ATP-binding cassette sub-family B member 6 (Homo sapiens), sequence (Q9NP58 whole entry, looked up): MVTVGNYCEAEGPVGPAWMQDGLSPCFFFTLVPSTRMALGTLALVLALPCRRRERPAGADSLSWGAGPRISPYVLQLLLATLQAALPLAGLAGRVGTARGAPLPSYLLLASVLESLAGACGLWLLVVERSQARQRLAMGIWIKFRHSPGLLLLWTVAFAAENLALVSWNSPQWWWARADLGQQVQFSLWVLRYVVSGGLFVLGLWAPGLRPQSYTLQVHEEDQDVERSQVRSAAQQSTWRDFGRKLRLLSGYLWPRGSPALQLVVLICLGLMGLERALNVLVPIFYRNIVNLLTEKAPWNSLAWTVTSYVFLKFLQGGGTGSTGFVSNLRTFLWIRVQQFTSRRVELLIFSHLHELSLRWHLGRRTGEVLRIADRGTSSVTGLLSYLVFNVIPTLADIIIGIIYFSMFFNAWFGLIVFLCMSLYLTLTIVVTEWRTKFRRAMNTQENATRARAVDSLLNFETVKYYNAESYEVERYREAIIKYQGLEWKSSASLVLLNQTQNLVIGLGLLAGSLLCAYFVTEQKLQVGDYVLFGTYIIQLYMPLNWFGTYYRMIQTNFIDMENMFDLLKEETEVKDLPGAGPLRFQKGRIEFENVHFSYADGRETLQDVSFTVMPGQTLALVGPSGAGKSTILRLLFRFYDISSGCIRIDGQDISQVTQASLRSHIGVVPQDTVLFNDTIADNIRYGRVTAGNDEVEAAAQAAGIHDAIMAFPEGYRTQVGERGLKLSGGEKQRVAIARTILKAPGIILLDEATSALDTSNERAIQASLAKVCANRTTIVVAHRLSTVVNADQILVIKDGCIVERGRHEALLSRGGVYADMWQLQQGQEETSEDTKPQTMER
Beta-adrenergic receptor kinase 1 (Homo sapiens), sequence (P25098 whole entry, looked up): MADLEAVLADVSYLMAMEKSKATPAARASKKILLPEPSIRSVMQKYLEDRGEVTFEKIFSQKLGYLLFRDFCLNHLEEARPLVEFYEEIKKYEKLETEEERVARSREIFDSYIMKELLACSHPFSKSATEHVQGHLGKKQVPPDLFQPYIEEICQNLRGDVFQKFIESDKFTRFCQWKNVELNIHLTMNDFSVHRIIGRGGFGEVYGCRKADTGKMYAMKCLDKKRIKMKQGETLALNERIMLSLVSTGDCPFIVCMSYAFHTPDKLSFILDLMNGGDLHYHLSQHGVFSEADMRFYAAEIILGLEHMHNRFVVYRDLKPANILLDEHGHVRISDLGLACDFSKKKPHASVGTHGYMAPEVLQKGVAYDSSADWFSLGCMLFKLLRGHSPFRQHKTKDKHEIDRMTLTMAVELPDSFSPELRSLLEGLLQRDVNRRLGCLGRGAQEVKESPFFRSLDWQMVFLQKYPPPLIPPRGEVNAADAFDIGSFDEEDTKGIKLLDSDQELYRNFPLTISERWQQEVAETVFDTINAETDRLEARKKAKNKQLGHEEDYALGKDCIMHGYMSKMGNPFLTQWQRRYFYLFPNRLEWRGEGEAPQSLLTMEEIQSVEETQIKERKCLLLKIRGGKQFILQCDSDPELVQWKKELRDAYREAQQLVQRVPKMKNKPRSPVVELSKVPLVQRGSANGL
Integrin beta-1 (Homo sapiens) + Integrin alpha-4 (Homo sapiens), sequence (P05556 whole entry, looked up): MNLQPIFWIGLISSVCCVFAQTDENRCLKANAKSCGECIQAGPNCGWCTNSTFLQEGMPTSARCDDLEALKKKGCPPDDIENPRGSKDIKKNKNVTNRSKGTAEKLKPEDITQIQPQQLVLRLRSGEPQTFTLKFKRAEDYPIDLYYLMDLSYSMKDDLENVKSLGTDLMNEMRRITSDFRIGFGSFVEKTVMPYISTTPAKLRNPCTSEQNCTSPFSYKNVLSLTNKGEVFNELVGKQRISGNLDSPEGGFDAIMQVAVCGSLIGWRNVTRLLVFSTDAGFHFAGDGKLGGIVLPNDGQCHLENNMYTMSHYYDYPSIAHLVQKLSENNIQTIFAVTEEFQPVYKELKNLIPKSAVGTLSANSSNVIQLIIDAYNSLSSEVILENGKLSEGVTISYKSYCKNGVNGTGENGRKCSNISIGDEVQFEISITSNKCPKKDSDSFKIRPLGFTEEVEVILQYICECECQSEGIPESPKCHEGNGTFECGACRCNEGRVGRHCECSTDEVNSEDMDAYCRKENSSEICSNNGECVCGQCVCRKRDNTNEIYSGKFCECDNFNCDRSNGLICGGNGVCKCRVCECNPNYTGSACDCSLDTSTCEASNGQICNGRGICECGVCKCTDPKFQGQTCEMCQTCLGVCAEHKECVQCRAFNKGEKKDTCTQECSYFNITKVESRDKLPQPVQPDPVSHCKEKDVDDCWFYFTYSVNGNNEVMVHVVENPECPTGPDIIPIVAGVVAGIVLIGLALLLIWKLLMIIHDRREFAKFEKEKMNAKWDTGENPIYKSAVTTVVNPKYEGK
Integrin beta-1 (Homo sapiens) + Integrin alpha-4 (Homo sapiens), sequence (P13612 whole entry, looked up): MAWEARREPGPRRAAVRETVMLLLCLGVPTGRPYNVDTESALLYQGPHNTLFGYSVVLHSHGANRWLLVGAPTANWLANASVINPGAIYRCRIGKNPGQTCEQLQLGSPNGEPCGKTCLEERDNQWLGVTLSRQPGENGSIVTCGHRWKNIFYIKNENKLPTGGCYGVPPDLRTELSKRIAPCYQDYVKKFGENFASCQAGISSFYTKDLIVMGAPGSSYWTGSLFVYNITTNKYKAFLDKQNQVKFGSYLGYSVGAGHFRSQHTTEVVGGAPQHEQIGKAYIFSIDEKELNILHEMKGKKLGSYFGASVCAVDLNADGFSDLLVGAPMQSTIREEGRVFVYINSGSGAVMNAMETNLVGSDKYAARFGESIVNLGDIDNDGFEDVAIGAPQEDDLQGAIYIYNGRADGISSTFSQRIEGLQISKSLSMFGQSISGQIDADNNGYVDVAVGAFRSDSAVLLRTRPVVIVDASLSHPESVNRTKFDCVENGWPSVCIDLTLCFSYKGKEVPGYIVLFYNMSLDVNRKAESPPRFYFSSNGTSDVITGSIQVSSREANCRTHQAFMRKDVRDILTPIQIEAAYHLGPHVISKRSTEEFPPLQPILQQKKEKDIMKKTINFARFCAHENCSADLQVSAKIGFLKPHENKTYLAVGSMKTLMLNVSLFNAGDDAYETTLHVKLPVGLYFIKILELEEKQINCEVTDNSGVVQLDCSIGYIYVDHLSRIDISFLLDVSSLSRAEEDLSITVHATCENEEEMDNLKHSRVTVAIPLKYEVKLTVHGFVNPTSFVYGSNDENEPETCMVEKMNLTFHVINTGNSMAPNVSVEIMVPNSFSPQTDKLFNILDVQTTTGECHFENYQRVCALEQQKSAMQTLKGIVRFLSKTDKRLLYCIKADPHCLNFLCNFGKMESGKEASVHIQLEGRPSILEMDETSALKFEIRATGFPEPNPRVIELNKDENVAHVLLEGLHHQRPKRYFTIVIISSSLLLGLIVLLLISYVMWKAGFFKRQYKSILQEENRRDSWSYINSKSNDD

CCOCC(=O)Nc1ccccc1C(=O)N1CCOCC1
67.2%: double positive events [6]
inactive: percent of DMSO control GFP [1] 97% | GFP response vs DMSO [2] 130% | percent response of DMSO control [3] 114% | GFP response vs DMSO [4] 88.6% | GFP response, % of DMSO [5] 87.7% | vesicle binding response [6] 182% | inhibition [7] -2.27% | superoxide response (% of plate) [8] 96.8% | aptamer binding inhibition [9] 6% | response [10] 2.34% | inhibition [11] 14.3% | response [12] -3.44% | binding (% of control) [13] 100% | efflux inhibition (fraction of control) [14] 0.23 | differentiation response [15] 0%

CCN(CC)c1ccc2cc(-c3nc(-c4ccc(OC)cc4)cs3)c(=O)oc2c1
106%: GFP response vs DMSO [16, 23]
132%: GFP response relative to DMSO ([17]; measured here: daughter cell gate response)
135%: GFP response relative to DMSO ([17]; measured here: mother cell gate response)
149%: GFP response, % of DMSO [20, 23]
active: GFP response vs DMSO [18] 180% | GFP response, % of DMSO [20] 160%
103%: GFP response vs DMSO [16, 22]
inactive: GFP response vs DMSO [16] 105% | GFP response relative to DMSO [17] 138% | GFP response, % of DMSO [19] 108%
152%: GFP response, % of DMSO [20, 22]

Cc1cccc2c(C(=O)O)cc(-c3cccnc3)nc12
63.5%: double positive events [6]
inactive: percent of DMSO control GFP [1] 104% | GFP response vs DMSO [2] 105% | percent response of DMSO control [3] 95.4% | GFP response vs DMSO [4] 98% | GFP response, % of DMSO [5] 101% | vesicle binding response [6] 140% | inhibition [7] 3.7% | superoxide response (% of plate) [8] 102% | aptamer binding inhibition [9] 0% | response [10] -8.08% | inhibition [11] -0.94% | response [12] 2.28% | binding (% of control) [13] 95% | efflux inhibition (fraction of control) [14] -0.01 | inhibition [21] -3% | differentiation response [15] 7.09%

CC(C)=CCCC1=CCC2C(=O)NNC(=O)C2C1 (configuration not stated)
inactive: percent of DMSO control GFP [1] 98.8% | GFP response vs DMSO [2] 101% | percent response of DMSO control [3] 110% | GFP response vs DMSO [4] 99.9% | GFP response, % of DMSO [5] 99.5% | inhibition [7] -3.16% | superoxide response (% of plate) [8] 104% | aptamer binding inhibition [9] 3% | response [10] -19.2% | inhibition [11] -0.62% | binding (% of control) [13] 103% | efflux inhibition (fraction of control) [14] -0.1 | inhibition [21] 4% | differentiation response [15] -10.4%
active: vesicle binding response [6] 61.5% | response [12] 51.2%
50.6%: double positive events [6]

CC(=O)NC1C(OCc2ccccc2)OC(COC(C)=O)C(OC(C)=O)C1OC(C)=O (configuration not stated)
inactive: percent of DMSO control GFP [1] 104% | GFP response vs DMSO [2] 104% | percent response of DMSO control [3] 106% | GFP response vs DMSO [4] 91.5% | GFP response, % of DMSO [5] 96% | vesicle binding response [6] 183% | inhibition [7] -44% | superoxide response (% of plate) [8] 105% | aptamer binding inhibition [9] 2% | response [10] 1.83% | inhibition [11] -2% | response [12] -3.81% | binding (% of control) [13] 104% | efflux inhibition (fraction of control) [14] 0.12 | inhibition [21] 2% | differentiation response [15] -6.03%
65.2%: double positive events [6]

CC(C)c1cc(=O)oc2c3c4c(cc12)CCCN4CCC3
59.3%: double positive events [6]
active: response [10] 46% | response [12] 21.6%
inactive: percent of DMSO control GFP [1] 104% | GFP response vs DMSO [2] 99.6% | percent response of DMSO control [3] 99.6% | GFP response vs DMSO [4] 78.6% | GFP response, % of DMSO [5] 90.6% | vesicle binding response [6] 145% | superoxide response (% of plate) [8] 97.7% | aptamer binding inhibition [9] 9% | inhibition [11] -43.1% | binding (% of control) [13] 98.7% | efflux inhibition (fraction of control) [14] 0.3 | inhibition [21] 2% | differentiation response [15] -21.6%

COc1ccc2[nH]c3c(c2c1)CCNC3C1CC=C(C)CC1 (configuration not stated)
69%: double positive events [6]
inactive: percent of DMSO control GFP [1] 95.9% | GFP response vs DMSO [2] 128% | percent response of DMSO control [3] 104% | GFP response vs DMSO [4] 79.8% | GFP response, % of DMSO [5] 101% | vesicle binding response [6] 519% | inhibition [7] 7.43% | superoxide response (% of plate) [8] 111% | aptamer binding inhibition [9] -1% | response [10] 13.6% | inhibition [11] 2.43% | response [12] -0.18% | binding (% of control) [13] 113% | efflux inhibition (fraction of control) [14] 0.12 | inhibition [21] -1% | differentiation response [15] 0.82%

COc1cc2c(cc1OC)C(=S)NC(C)(C)C2
inactive: percent of DMSO control GFP [1] 102% | GFP response vs DMSO [2] 106% | percent response of DMSO control [3] 100% | GFP response vs DMSO [4] 95.3% | GFP response, % of DMSO [5] 102% | vesicle binding response [6] 1280% | inhibition [7] -11.9% | superoxide response (% of plate) [8] 110% | aptamer binding inhibition [9] 0% | response [10] 0.62% | inhibition [11] 22% | response [12] -4.8% | binding (% of control) [13] 101% | efflux inhibition (fraction of control) [14] 0.08 | inhibition [21] -13% | differentiation response [15] 6.11%
60.1%: double positive events [6]

COc1ccc(C(CC(=O)N2CCOCC2)C(C)C)cc1 (configuration not stated)
55.7%: double positive events [6]
inactive: percent of DMSO control GFP [1] 100% | GFP response vs DMSO [2] 99.6% | percent response of DMSO control [3] 101% | GFP response vs DMSO [4] 118% | GFP response, % of DMSO [5] 106% | vesicle binding response [6] 56.1% | inhibition [7] 2.3% | superoxide response (% of plate) [8] 77.9% | aptamer binding inhibition [9] 3% | response [10] -9.06% | inhibition [11] -2.4% | response [12] 1.44% | binding (% of control) [13] 95.3% | efflux inhibition (fraction of control) [14] -0.06 | inhibition [21] 7% | differentiation response [15] -18.4%

COCCn1c(SCCOc2ccccc2)nc2ccccc2c1=O
54%: double positive events [6]
inactive: percent of DMSO control GFP [1] 99.8% | GFP response vs DMSO [2] 108% | percent response of DMSO control [3] 103% | GFP response vs DMSO [4] 103% | GFP response, % of DMSO [5] 96.8% | vesicle binding response [6] 154% | inhibition [7] 6.95% | superoxide response (% of plate) [8] 104% | aptamer binding inhibition [9] 5% | response [10] -6.97% | inhibition [11] -3.51% | response [12] 0.42% | binding (% of control) [13] 103% | efflux inhibition (fraction of control) [14] 0.36 | inhibition [21] 18% | differentiation response [15] 1.28%

Source: PubChem BioAssay
